Screen size: about 65,000 compounds; about 2,100 (3.2%) showed an effect of 50% or more. The median lay at about -52%. This is one part of a sample in which strong results are shown more often than they occur.
test system: Plasmodium falciparum; experiment: Screen against P. falciparum Asexual Blood Stage (ABS), at 5uM; format: functional, Dd2; settings: tested at 5 uM

Structure (SMILES) | INHIBITION [%]
Cc1cnc(N2C[C@@H]3[C@@H](C2)OCC(=O)N3CCN(C)C)nc1 | -122
Cc1cc(F)ccc1C(=O)N1C[C@@H]2COC[C@]2(CN(C)C)C1 | -31.2
CCc1nc(CC(=O)N2CCn3c(C)nnc3C2)cs1 | -18.3
Cn1nc(COCC2CC2)c2c1CCN(Cc1cccs1)C2 | -41.4
O=C(NCc1ccco1)c1cccc(C(=O)NCc2ccco2)n1 | -31
Cc1cc(NC(=O)N(C)CCN2CCN(c3ccccc3)CC2)on1 | -47.3
O=c1[nH]c2nc(N3CCSCC3)ncc2c(=O)n1-c1ccc(F)cc1 | -26.3
Cc1ccc(CN2CC[C@@]3(O)CCN(S(=O)(=O)N(C)C)C[C@H]3C2)cc1C | 53.6
CCc1cccc(N2CCC(NC(=O)c3ccco3)CC2)c1 | 60.4
CC(=O)NCc1nnc2n1CCN(Cc1cccs1)C2 | -56.1
CN(Cc1cccc(CCN)c1)Cc1cccc2ncccc12 | 60.4
Cc1nc(NC(C)C)nc2c1CN(Cc1nccn1C)CC2 | -27.4
CC(=O)N[C@H]1CN(S(=O)(=O)N(C)Cc2ccccc2)C[C@@H]1C1CC1 | -59.7
COCCn1cc2c(n1)C(CNCc1ccc(F)cc1)OCC2 (stereo unspecified) | -11.4
Nc1ccc(-c2cc(O)cc(CCC3CCCCN3)c2)cn1 (stereo unspecified) | -92.8
COc1cccc(CN2C[C@@H]3COC[C@]3(COCc3ccncc3)C2)c1 | 33.5
CN(Cc1ccccc1)CC1CC2(CO1)CN(Cc1nccs1)C2 (stereo unspecified) | 6.81
COc1cccc(Cl)c1-c1cc(CN)ccc1F | 65.3
O=C1COC2(CCN(Cc3ccoc3)CC2)CN1c1ccsc1 | -66
CC(C)c1[nH]c2ncccc2c1CN1CCC(O)CC1 | -59.2
Cc1nc(CN2CCCC(NCc3ccc4ccccc4c3)C2)no1 (stereo unspecified) | -9.17
CC(C)[C@@H]1CN(S(=O)(=O)Cc2ccccc2)C[C@H]1C(=O)O | -80.4

Structure (SMILES) | INHIBITION [%]
CC(=O)N1CCc2nc(-c3ccc(F)cc3)nc(NC(C)C)c2CC1 | 6.79
Cc1ccc(C(CNCc2ncc[nH]2)N2CCOCC2)s1 (stereo unspecified) | 34.5
Cc1noc(C)c1CC(=O)N1CCc2sccc2C1 | -48.1
Cc1[nH]c(=O)[nH]c(=O)c1CN1CCCC(CCc2ccccc2F)C1 (stereo unspecified) | -26.5
CS(=O)(=O)NCc1nnc2n1CCN(Cc1ccncc1)C2 | -3.62
NC(=O)C1(Cc2ccc(-c3ccccc3)cc2)CCCNC1 (stereo unspecified) | 61.1
Cc1nn(C)c2nc(-c3ccccn3)nc(NCCC3CCCN3C)c12 (stereo unspecified) | -35.5
COc1ccc(CC2CN(C3CCSCC3)CCO2)cc1 (stereo unspecified) | -96.7
COCC(=O)N1CCC2(CCN(Cc3ccccn3)CC2)CC1 | -158
CS(=O)(=O)N1CC2(CCN(CC3CCCCC3)CC2)Cc2ccccc21 | 63.8
Cc1ccc(CN2CCc3ncnc(OC(C)C)c3CC2)s1 | 0.437
COc1ccc(NC(=O)c2cccc(CN3CCCC3C)c2)cc1OC (stereo unspecified) | 51.1
Nc1nnnn1NCc1ccccc1C(F)(F)F | -13.1
CC(c1ccccc1)N1CCC(NC(=O)CCc2ccsc2)CC1 (stereo unspecified) | 54.8
COCCN1C[C@@H]2CN(S(=O)(=O)c3cccs3)C[C@@H]2C1=O | -43.2
N#CC1(NC(=O)Cc2cc(Cl)c3c(c2)OCCO3)CCC1 | -75
CCC(C)C(=O)Nc1ccc(CCN2CCOCC2)cc1 (stereo unspecified) | -81
COCC(=O)N1C[C@@H]2CCCO[C@@H]2[C@H](N(C)Cc2ccco2)C1 | -22.6
COCc1noc(CN2CCCCC2CCc2cccs2)n1 (stereo unspecified) | -172
CS(=O)(=O)CCNC(=O)Nc1sc2ccccc2c1Cl | -95
Cc1ccsc1C(Cc1ccccc1)NC(=O)CSCC(N)=O (stereo unspecified) | -9.21
Cc1cc(N2CCC(Cc3ccccc3)CC2)nc(-c2ccncc2)n1 | -64.9

Structure (SMILES) | INHIBITION [%]
CN(C(=O)CN1CCCC1Cc1ccccc1)c1ccccc1 (stereo unspecified) | 22.7
CC(C)c1ccc(CNC(C)c2ccc(S(C)(=O)=O)cc2)cc1 (stereo unspecified) | 53.6
Cc1ccccc1C(C(=O)NCCSC(C)C)N(C)C (stereo unspecified) | 50.3
CN(C)C1(CNC(=O)Cc2ccc(F)cc2)CCOCC1 | 0.427
Cc1ncc(-c2ccnc(N3CCC[C@@H]3CO)n2)c(-c2cccnc2)n1 | -23.8
CNC(=O)C1CCC2(CCN(c3nncs3)CC2)CO1 (stereo unspecified) | -79.1
O=C(COc1coc(CN2CCSCC2)cc1=O)c1ccccc1 | -95.1
CN1CCOC(CNCc2csc(C3CCCC3)n2)C1 (stereo unspecified) | -14.3
CC(C)CN1C[C@@H]2CN(S(=O)(=O)c3cccs3)C[C@@H]2C1=O | -43.6
CC1CCN(c2nc3c(cnn3-c3ccccc3)c(=O)[nH]2)CC1 | -6.59
CCN(CC)c1ccc(NS(=O)(=O)c2cnn(C)c2)cn1 | -98.6
COc1ccccc1NC(=O)CC(C)NCCc1sc(C)nc1C (stereo unspecified) | 22.2
Cc1cccc(Cn2cc(Br)c(NS(C)(=O)=O)n2)c1 | -96.25
Cc1nn(C)c2c(N3CCN(C(=O)C4CCCO4)CC3)ncnc12 (stereo unspecified) | 9.5
CN1CCC2(CC1)CN(C(=O)c1cccnc1)c1ccc(Cl)cc12 | 57.5
CCN1CCOCC12CCN(c1nccs1)CC2 | -144
CC(=O)N1CCC[C@@H](NCc2c[nH]c3ccccc23)[C@@H]1c1ccc(C)s1 | 14.4
CCN1CCOC(CNCc2ccccc2OCc2ccccn2)C1 (stereo unspecified) | 7.77
COc1ccc(CNCCc2cc(F)cc3c2OCOC3)cc1O | 37
Cc1ccc(OC2(C(=O)NC(C)Cc3ccncc3)CCNCC2)cc1 (stereo unspecified) | -39.1
Cc1ccc(O)c(CNCC(C)c2nc3ccccc3o2)n1 (stereo unspecified) | 63.2
CCc1cnc(C)nc1NCCN1CCOCC1 | -11.8

Structure (SMILES) | INHIBITION [%]
CCc1nc(C)sc1CNC1CCN(Cc2ccccc2)C1 (stereo unspecified) | -2.57
CC(C)N1CCC(CNC(=O)CCc2cc(F)ccc2F)C1 (stereo unspecified) | 7.8
O=C1CC2(CCCCN2C(=O)Cc2ccccc2)CN1c1cccnc1 (stereo unspecified) | -37.3
CCC(NCc1ccccn1)c1ccccc1OCC(=O)NC (stereo unspecified) | -27.1
CC(=O)NCC(=O)Nc1cc(C)n(-c2ccc(Cl)cc2Cl)n1 | -97
COC[C@H]1CCCN1c1nccc(-c2cnn(-c3ccccc3C)c2)n1 | -32.9
Cc1n[nH]c(C)c1C1COCCN1C(=O)Cc1ccccc1F (stereo unspecified) | -105
O=C(Nc1cccc(N2CCOCC2)c1)N[C@H](CO)c1ccccc1 | -104
Cc1ccc(CNC(=O)Cn2nc(-c3ccc(F)cc3)oc2=O)cc1F | 55.6
COc1ccc(CNCCc2cc(F)cc3c2OCOC3)c(OC)c1 | 55.4
Cc1ccc(OCC(O)CN2CCc3c(ncn3C3CC3)C2)cc1 (stereo unspecified) | -28.3
c1ccc2c(c1)CN(c1ncnc3sc4c(c13)CCNC4)CCO2 | -26.7
N[C@@H]1CCCN(C(=O)Cc2c[nH]c3ccccc23)[C@H]1c1ccccc1F | 65.8
CN1CCC(N(C)C[C@H]2CC[C@@H](Cc3cccc(CO)c3)O2)CC1 | -125
NCc1ccnc(Oc2ccc(F)cc2)c1 | -151
CCOCCC1(C(=O)N2CCCC(c3ncc[nH]3)C2)CCCC1 (stereo unspecified) | -71.1
COc1c(CNCC(O)c2cccc(F)c2)c(C)nn1C (stereo unspecified) | -92.7
Cc1cc(C)c(Cn2cncn2)cc1CN1CC[C@@H]2CC[C@H](C1)N2 | 13.3
CC1(C(=O)N2CCOCC2)CN(C2CCCCC2)CCO1 (stereo unspecified) | -82.9
CC(C)(C)[S+]([O-])CCNC(=O)c1ccc(Cl)c2cccnc12 (stereo unspecified) | -46.8
COc1ccc(-n2ncc3c2NC(=O)CSC3CC(C)C)cc1 (stereo unspecified) | -124
CN(C)c1ccc(CN(CCCn2ccnc2)Cc2c[nH]cn2)cc1 | 79.8

Structure (SMILES) | INHIBITION [%]
CCOc1ccnc(N2CCCN(c3nc(C4CC4)ns3)CC2)n1 | 52.1
Cc1ccc(CN2Cc3ccccc3OC3(CCC(CO)CC3)C2)s1 (stereo unspecified) | -106
CN1N=C(C(=O)N(Cc2ccco2)C2CC2)CCC1=O | -127
Cc1cccc2c1OCCCC2NCc1nccn1Cc1ccccc1 (stereo unspecified) | 63.8
Cc1cc(CN2C[C@@H](C)[C@@]3(CCN(CC(=O)N(C)C)C3=O)C2)oc1C | -100
CCc1nc(CC(=O)N2CCn3c(nnc3C(F)(F)F)C2)cs1 | -206
COc1c(CNC2CCCOc3ccccc32)c(C)nn1C (stereo unspecified) | -42.2
CNS(=O)(=O)c1cccc(C(C)NCc2cccc(C)c2C)c1 (stereo unspecified) | 69.7
COc1ccccc1C1(CNc2cn[nH]c(=O)c2Cl)CC1 | -7.64
Cc1cc(-c2cnc(N3CCSCC3)nc2C(C)C)on1 | 63.8
CCC1=NN2C(=N)C(=Cc3cccn3-c3cccc(Cl)c3)C(=O)N=C2S1 | -39.1
OCCN1CCc2[nH]nc(C(c3ccccc3)c3ccccc3)c2C1 | 61.7
Cc1ccc(CC(=O)N2CCC(Nc3ccc(C)nn3)CC2)cn1 | 18.7
Oc1cccc(CN2CCN(C3CCc4ccccc4C3)CC2)c1 (stereo unspecified) | 14.6
COc1ccc(-c2ccnc(C3CCNCC3)c2)cc1 | 30.9
Cc1ccccc1CN1C[C@@H](CN(C)CCO)[C@@H](CO)C1 | 7.46
CCOc1ccc(NC(=O)NCCS(=O)(=O)CC)cc1C | 4.65
CCn1cc2c(n1)CN(Cc1nccs1)CC2COCC1CC1 (stereo unspecified) | -9.1
